# Columns and labels:
# Test in all cases: PBM binding z-score (relative to random genomic background probes); higher = stronger binding; sequences stand for … in GC…GCGATTGACAGCGTAGAATGAAGG
# [1] = test system: PPARg:RXRa DBDmut IVT, anti-RXR (DBD mutation: RXRa K156A/R161A, NR concentration 270 nM, RXRa partner concentration 90 nM)
# How it was run: (§1)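 On custom Agilent 4×180K arrays, double-stranded probes with 34-nt variable regions carried direct-repeat seeds, single-nucleotide variants, half-site ablations or random human genomic background. Ligand-free nuclear receptor dimers were applied for 1 h, and binding was read with antibodies against each partner (one per run). Binding z-scores come from regression-normalized fluorescence, with the random background probes as reference.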
# [2] = test system: PPARg:RXRa IVT, anti-PPARg (NR concentration 270 nM, RXRa partner concentration 90 nM)
# How it was run: as §1
# [3] = test system: PPARg DBDmut:RXRa IVT, anti-PPARg (DBD mutation: PPARg1 K132A/R137A, NR concentration 270 nM, RXRa partner concentration 90 nM)
# How it was run: as §1
# [4] = test system: PPARg DBDmut IVT, anti-PPARg (DBD mutation: PPARg1 K132A/R137A, NR concentration 270 nM)
# How it was run: as §1
# [5] = test system: PPARg homodimer (NR concentration 180 nM)
# How it was run: as §1
# [6] = test system: PXR:RXRa (NR concentration 270 nM, RXRa partner concentration 90 nM)
# How it was run: as §1
# [7] = test system: PXR homodimer (NR concentration 270 nM)
# How it was run: as §1
# [8] = test system: RARa:RXR (NR concentration 270 nM, RXRa partner concentration 90 nM)
# How it was run: as §1
# [9] = test system: RARa homodimer (NR concentration 270 nM)
# How it was run: as §1
# [10] = test system: RARb:RXRa (NR concentration 270 nM, RXRa partner concentration 90 nM)
# How it was run: as §1
# [11] = test system: RARb homodimer (NR concentration 270 nM)
# How it was run: as §1
# [12] = test system: RARg:RXRa (NR concentration 270 nM, RXRa partner concentration 90 nM)
# How it was run: as §1
# [13] = test system: RARg homodimer (NR concentration 270 nM)
# How it was run: as §1
# [14] = test system: RXRa DBDmut IVT, anti-RXR (DBD mutation: RXRa K156A/R161A, NR concentration 90 nM)
# How it was run: as §1
# [15] = test system: RXRa homodimer (NR concentration 180 nM)
# How it was run: as §1
# [16] = test system: THRa:RXRa (NR concentration 90 nM, RXRa partner concentration 90 nM)
# How it was run: as §1
# [17] = test system: THRa homodimer (NR concentration 90 nM)
# How it was run: as §1
# [18] = test system: VDR homodimer (NR concentration 270 nM)
# How it was run: as §1
Sequence,PBM binding z-score [1],PBM binding z-score [2],PBM binding z-score [3],PBM binding z-score [4],PBM binding z-score [5],PBM binding z-score [6],PBM binding z-score [7],PBM binding z-score [8],PBM binding z-score [9],PBM binding z-score [10],PBM binding z-score [11],PBM binding z-score [12],PBM binding z-score [13],PBM binding z-score [14],PBM binding z-score [15],PBM binding z-score [16],PBM binding z-score [17],PBM binding z-score [18]
TCTGCTAGGACAGTTGGTCAGCTAACGAGCTGCC,0.464,0.0709,-0.543,-0.756,-1.29,-0.745,-1.05,-0.557,-1.03,0.346,-0.304,-0.493,-0.356,-0.0894,-0.639,-0.274,-0.784,-1.13
CCTACTGAGCCAAGGTCATTGATCAGTCAAAGCA,0.598,0.834,-0.559,-0.729,2.66,3.69,2.46,3.64,1.47,3.15,3.43,3.7,3.17,2.2,3.23,3.52,2.49,3.65
GCTACTGGGGCATCAGCAGGTTACCATAACTTAA,5.96,5.52,0.447,0.741,0.599,0.0663,-0.537,0.497,-0.28,0.962,0.946,0.791,0.586,0.403,0.169,1.09,0.00611,-0.67
CGTCCAAGGTCAGAGAGGTCTGTGAATGCCGAGT,2.15,2.25,-0.507,-0.56,2.09,2.96,1.23,3.24,0.529,4.49,3.99,4.61,5.25,2.64,3.4,3.38,1.64,1.65
CCGACTGGGCCAAGGTCATTGATCAGTCAAAGCA,2.08,2.75,-1.14,-0.87,2.42,3.48,0.921,3.76,0.257,3.26,3.28,3.72,3.11,1.4,3.09,3.46,2.09,3.33
CGTCCAAGGTGAAAGGTCAGTGAAGAGATGACGG,2.98,5.2,-0.368,-0.702,3.24,4.74,0.474,6.87,1.47,4.62,4.53,6.03,5.76,0.481,7.85,3.97,1.23,1.08
ACAGACAGGTGAGTGAAGGTAACTCAACTGGACG,0.567,0.507,-0.777,-0.0154,-0.369,-0.316,-0.108,0.0758,-0.165,0.486,0.036,0.211,0.661,-0.368,0.324,1.75,-0.422,-0.644
ATCTTTAGGTAAAGATAGTTCAGTGAATGCAAAT,0.996,0.866,1.02,1.16,0.255,1.01,0.329,0.518,1.15,0.913,0.997,0.713,0.798,0.388,0.298,1.23,0.203,0.742
CCTTACGGGTCACTGACAGGTTATTGCATTTGGA,3.48,3.61,0.525,0.563,2.74,3.89,0.344,4.51,0.71,4.04,3.24,5.55,4.57,1.94,5.07,2.92,0.504,1.45
TCTGATAGGTCAACGATGGTCAGCTAATCTGCTA,3.63,3.48,0.759,0.735,2.17,3.01,-0.308,3.7,1.12,4.44,3.94,5.15,5.89,1.21,4.73,3.1,-0.296,-0.032
CGTGCAAGGTCAGCAGGTCAGTGAAAGCGACGTG,3.36,3.96,-0.142,0.527,2.62,3.87,0.564,4.71,0.769,5.35,4.76,6.54,7.05,2.5,5.2,4.03,2.04,1.73
CTACCAAGGTGAACGAGGTCGTTGATTACTATTC,2.17,2.89,0.126,-0.713,0.838,3.54,2.67,2.7,0.278,2.3,2.24,2.13,1.32,1.85,2.26,3.36,2.17,3.61
CTACCAATGTGAACAAGGTCGTTGATTACTATTC,0.604,0.639,0.446,0.752,0.968,1.99,1.41,1.89,1.01,0.831,1.33,0.629,0.564,1.83,1.08,2.17,1.33,2.32
CCAGACAGGTGTGAAGGTAACTCAGCCTCGATTA,-0.0821,-0.409,-1.46,-0.767,0.376,-0.386,0.146,-0.273,0.322,-0.103,0.327,-0.276,-0.122,0.399,-0.117,0.116,0.347,0.0431
AGAACGAGGTCAATGAGTTGATAGCACGGGTGGC,5.59,5.76,1.71,0.861,3.64,5.72,8.63,5.14,0.929,4.89,3.94,5.78,5.81,4.11,6.03,3.94,2.08,5.27
CCTAGTGGGTCAAGGTCACACACGCTATAGGTAC,6.82,8.11,2.26,1.37,4.57,4.75,1.48,5.41,2.82,4.87,4.58,5.74,6.11,1.58,5.6,4.22,3.74,3.44
CAAACTACGTCACGAAAGGTCAAAGTCGAATGAC,0.398,2.49,1.4,1.92,3.68,5.52,1.91,6.35,2.63,4.43,4.48,5.61,5.12,1.05,6.68,3.93,1.11,2.66
CATACTGGGCCACGAAAGGTCATTGATTCAGTGA,4.74,5.55,1.83,0.862,2.89,5.4,1.75,5.41,0.959,4.16,4.71,4.59,4.63,0.963,4.9,3.87,1.47,2.45
TCTATTAGTTGAAGGGCAACCGCCGAGTCCGTTT,2.32,0.783,0.465,1.32,1.11,0.779,0.698,0.905,1.14,1.74,1.41,0.448,0.651,1.57,0.559,0.213,0.417,1.86
TCTTGTAGATCAATAGAGGTCAAGAAAGTGCGCT,1.9,2.9,1.22,0.341,1.79,5.53,1.38,4.29,0.852,3.26,4.21,3.92,3.84,0.858,4.46,4.17,0.941,2.12
CCTCGGCGGACAACAGGAGGTCAGAGCTGCCAGA,-0.701,-0.463,-0.701,-1.7,0.632,1.32,0.232,1.76,0.119,1.96,2.88,2.16,2.04,-0.404,1.71,1.75,0.00224,0.257
CGTCCAAGGTCAAAGAGGTCAGTGAATGCCGAGT,3.99,4.53,0.213,-0.987,5.13,6.71,12.7,6.05,1.8,5.48,5.66,7.1,7.62,4.35,7.47,4.48,3.36,6.32
AGAATGAGGTTATTAAGGTCAGGGAATTGCGGTC,4.18,4.42,1.61,0.235,2.65,5.11,11.1,4.38,1.85,3.79,4.31,4.16,3.63,2.88,4.62,4.71,5.16,4.86
ATCTCCAGGTAACCAAGTTCAGTGAATGCCGAAC,0.934,1.52,0.875,0.957,0.841,2.24,2.55,0.649,0.534,0.985,1.58,0.664,0.86,1.06,0.486,1.96,1.31,3.04
TCTTGTAGATCCATAGAGGTTAAGAAAGTGCGCT,1.15,0.128,1.1,0.975,0.227,2.66,0.0814,1.35,0.858,0.837,1.25,0.611,0.378,0.691,1.1,1.07,-0.276,0.319
CCTACTTGGCCATCAGGTCATTGATATCAACGTT,1.33,1.93,0.603,0.617,1.82,1.95,1.62,2.17,1.76,2.19,2.89,2.15,2.12,1.5,1.43,3.39,3.64,2.19
ATATGTAGGTTAGCTGGGGTCATTCAAACTAGGC,7,6.34,2.93,1.75,3.19,6.37,4.83,5.84,1.69,3.18,4.02,4.22,3.15,2.15,5.57,5.16,3.52,5.71
ATCTGTAGGTAAAAGTTCAGTGAATCCCGAGGAT,1.88,3.51,0.891,0.681,1.13,2.01,1.1,2.07,1,2.38,2.42,1.79,1.84,0.663,1.65,0.83,-0.173,1.36
AATACAGGGTCATCCTAGGCCAGAGTACGCACAG,2.5,4.16,1.89,1.39,2.39,5,0.711,4.8,1.41,4.46,3.81,5.57,4.83,3.9,6.16,,1.97,3.52
